# Experimental data reported in publication PMC7862700, “An all-to-all approach to the identification of sequence-specific readers for epigenetic DNA modifications on cytosine”.
# Tests used:
# Assay in all cases: DAPPL (digital affinity profiling via proximity ligation, sequencing); 10 mM Tris-HCl pH 7.5, 50 mM NaCl, 1 mM DTT, 4% glycerol, room temperature, 30 min; GST-TFs on glutathione beads, 16-mer random dsDNA library, 0.1% formaldehyde crosslink after washing; high values mean tight binding
# Conditions in all cases: protein: recombinant; tags: N-terminal GST; dsDNA, one strand shown
# [1] = biological target: T1, ELK1 (Homo sapiens, UniProt P19419 1-428)
# T1 sequence: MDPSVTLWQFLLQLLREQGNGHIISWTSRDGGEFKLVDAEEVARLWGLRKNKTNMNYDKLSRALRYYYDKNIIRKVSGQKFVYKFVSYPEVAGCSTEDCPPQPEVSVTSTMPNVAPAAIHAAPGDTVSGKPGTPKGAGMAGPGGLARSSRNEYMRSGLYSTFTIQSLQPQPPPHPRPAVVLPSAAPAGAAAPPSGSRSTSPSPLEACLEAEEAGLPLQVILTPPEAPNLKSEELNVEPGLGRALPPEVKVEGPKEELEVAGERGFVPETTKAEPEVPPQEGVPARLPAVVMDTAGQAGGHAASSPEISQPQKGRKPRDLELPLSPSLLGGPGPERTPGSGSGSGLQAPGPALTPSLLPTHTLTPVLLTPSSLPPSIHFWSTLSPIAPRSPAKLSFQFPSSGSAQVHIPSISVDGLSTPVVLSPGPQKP
# Method in brief: (§1)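 Beads coated with glutathione captured GST-fused human transcription factors that had been expressed in yeast, and the factors were then given DNA barcodes and pooled with a tag-only sample. The pools were incubated with 200 nmole of a random double-stranded 16-mer DNA library in Tris/NaCl/DTT/glycerol buffer for 30 min at room temperature, washed, crosslinked with 0.1% formaldehyde and proximity-ligated with BsaI/T4 ligase at 37 °C for 1 h. PCR amplification and Illumina NextSeq500 sequencing came last. Binding signal is each hexamer's read frequency for a factor divided by its frequency for the tag-only sample.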
# [2] = biological target: T2, GABPA (Homo sapiens, UniProt Q06546 1-454)
# T2 sequence: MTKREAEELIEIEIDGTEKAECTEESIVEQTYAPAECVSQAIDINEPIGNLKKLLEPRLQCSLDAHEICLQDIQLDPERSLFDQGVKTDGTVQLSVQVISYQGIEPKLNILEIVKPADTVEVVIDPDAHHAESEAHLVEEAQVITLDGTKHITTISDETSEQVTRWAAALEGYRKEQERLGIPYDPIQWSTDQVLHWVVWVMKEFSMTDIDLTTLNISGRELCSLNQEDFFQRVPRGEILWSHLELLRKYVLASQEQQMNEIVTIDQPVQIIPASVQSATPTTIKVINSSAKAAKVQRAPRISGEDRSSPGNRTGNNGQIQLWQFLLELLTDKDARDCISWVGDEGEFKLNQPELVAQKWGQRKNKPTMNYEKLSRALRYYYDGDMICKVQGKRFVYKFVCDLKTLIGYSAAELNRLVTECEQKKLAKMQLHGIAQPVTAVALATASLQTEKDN
# Method in brief: as §1
# [3] = biological target: T3, ERG (Homo sapiens, UniProt P11308 1-479)
# T3 sequence: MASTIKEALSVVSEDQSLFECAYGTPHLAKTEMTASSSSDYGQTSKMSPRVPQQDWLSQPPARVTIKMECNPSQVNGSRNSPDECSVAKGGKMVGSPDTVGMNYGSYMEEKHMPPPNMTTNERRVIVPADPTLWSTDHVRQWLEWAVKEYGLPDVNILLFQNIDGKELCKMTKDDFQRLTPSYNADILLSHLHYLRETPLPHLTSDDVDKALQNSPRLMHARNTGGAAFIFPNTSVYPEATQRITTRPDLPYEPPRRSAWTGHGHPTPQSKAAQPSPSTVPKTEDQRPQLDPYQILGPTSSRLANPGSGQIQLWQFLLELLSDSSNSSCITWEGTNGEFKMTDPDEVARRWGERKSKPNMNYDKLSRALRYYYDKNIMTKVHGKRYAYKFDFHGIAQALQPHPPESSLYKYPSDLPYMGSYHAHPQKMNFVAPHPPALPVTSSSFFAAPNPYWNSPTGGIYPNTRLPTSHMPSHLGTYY
# Method in brief: as §1
# [4] = biological target: ELF1 (Homo sapiens, UniProt P32519 1-619)
# Method in brief: as §1
# [5] = biological target: T4, SPIC (Homo sapiens, UniProt Q8N5J4 1-248)
# T4 sequence: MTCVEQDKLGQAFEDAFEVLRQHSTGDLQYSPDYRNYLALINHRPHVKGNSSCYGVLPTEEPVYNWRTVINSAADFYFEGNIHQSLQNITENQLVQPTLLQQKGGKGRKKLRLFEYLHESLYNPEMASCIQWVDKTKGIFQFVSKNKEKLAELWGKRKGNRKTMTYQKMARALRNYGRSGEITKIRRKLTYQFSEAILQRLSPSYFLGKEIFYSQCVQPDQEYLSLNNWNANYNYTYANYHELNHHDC
# Method in brief: as §1
# [6] = biological target: ELF4 (Homo sapiens, UniProt Q99607 1-663)
# Method in brief: as §1
# [7] = biological target: T5, ELK4 (Homo sapiens, UniProt P28324-2 1-405)
# T5 sequence: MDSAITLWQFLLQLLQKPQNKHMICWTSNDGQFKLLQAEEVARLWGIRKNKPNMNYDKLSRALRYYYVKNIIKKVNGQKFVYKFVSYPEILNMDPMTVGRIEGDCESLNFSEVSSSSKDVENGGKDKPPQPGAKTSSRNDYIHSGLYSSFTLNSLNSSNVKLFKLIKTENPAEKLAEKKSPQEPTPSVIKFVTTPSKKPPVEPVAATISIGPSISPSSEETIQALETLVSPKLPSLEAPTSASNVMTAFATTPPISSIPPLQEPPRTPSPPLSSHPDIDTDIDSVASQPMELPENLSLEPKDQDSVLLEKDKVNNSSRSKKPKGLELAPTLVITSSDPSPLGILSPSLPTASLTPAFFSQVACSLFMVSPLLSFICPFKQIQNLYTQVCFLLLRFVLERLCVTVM
# Method in brief: as §1
# [8] = biological target: T6, ELF3 (Homo sapiens, UniProt P78545 1-371)
# T6 sequence: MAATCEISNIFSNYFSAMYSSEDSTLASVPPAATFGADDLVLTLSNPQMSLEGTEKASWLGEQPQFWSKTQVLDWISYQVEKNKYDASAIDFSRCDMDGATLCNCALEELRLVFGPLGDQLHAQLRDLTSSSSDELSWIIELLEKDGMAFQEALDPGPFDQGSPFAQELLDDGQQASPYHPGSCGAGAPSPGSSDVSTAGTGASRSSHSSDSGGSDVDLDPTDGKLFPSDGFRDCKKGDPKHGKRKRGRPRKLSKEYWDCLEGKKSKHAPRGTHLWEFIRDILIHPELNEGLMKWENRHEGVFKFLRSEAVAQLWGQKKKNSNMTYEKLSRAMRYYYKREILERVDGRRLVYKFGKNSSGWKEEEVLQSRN
# Method in brief: as §1
# [9] = biological target: T7, ERF (Homo sapiens, UniProt P50548 1-548)
# T7 sequence: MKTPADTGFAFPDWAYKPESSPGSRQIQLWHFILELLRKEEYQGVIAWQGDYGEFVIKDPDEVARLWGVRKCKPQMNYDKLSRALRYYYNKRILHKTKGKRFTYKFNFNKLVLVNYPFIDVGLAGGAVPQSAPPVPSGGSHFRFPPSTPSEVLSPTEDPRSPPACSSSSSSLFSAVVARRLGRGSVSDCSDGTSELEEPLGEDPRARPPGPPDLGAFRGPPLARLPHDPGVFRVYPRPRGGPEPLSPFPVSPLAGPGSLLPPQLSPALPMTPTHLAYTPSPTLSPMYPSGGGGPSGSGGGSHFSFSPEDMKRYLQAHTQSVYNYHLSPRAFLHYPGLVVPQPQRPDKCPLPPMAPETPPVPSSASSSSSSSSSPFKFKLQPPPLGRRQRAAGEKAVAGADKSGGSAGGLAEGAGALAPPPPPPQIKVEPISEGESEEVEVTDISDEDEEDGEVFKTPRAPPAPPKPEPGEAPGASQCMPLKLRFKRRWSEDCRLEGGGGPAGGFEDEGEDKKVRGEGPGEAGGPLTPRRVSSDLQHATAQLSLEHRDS
# Method in brief: as §1
# [10] = biological target: T8, ETV3L (Homo sapiens, UniProt Q6ZN32 1-361)
# T8 sequence: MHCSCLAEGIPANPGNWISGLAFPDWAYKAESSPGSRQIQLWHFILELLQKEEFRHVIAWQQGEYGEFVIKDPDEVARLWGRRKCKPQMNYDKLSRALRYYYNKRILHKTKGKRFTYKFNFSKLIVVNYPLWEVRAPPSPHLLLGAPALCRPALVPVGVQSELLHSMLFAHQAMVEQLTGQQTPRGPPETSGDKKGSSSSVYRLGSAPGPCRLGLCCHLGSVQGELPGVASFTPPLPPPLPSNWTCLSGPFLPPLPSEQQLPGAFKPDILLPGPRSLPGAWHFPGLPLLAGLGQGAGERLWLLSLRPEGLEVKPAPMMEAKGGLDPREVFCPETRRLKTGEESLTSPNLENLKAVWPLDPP
# Method in brief: as §1
# [11] = biological target: T9, ETS2 (Homo sapiens, UniProt P15036 1-469)
# T9 sequence: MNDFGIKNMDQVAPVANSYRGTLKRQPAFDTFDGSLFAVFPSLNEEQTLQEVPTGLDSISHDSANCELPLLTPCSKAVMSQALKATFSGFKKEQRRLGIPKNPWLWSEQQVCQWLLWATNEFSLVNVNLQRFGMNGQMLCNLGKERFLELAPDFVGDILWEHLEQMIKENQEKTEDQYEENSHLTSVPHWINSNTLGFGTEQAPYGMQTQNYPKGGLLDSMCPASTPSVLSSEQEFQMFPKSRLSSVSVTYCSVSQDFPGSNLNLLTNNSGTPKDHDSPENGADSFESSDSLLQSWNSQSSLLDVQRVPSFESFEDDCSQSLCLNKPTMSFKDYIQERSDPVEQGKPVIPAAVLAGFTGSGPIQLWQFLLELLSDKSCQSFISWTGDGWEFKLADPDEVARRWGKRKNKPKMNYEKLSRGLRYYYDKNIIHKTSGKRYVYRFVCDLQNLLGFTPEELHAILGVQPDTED
# Method in brief: as §1
# [12] = biological target: T10, ETV3 (Homo sapiens, UniProt P41162-2 1-143)
# T10 sequence: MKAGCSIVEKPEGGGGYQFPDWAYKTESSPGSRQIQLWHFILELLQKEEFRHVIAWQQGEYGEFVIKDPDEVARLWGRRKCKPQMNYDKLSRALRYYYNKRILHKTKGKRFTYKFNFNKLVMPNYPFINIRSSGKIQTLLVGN
# Method in brief: as §1
# [13] = biological target: ETV6 (Homo sapiens, UniProt P41212 1-452)
# Method in brief: as §1
# Chain of ETV6 (P41212 whole entry): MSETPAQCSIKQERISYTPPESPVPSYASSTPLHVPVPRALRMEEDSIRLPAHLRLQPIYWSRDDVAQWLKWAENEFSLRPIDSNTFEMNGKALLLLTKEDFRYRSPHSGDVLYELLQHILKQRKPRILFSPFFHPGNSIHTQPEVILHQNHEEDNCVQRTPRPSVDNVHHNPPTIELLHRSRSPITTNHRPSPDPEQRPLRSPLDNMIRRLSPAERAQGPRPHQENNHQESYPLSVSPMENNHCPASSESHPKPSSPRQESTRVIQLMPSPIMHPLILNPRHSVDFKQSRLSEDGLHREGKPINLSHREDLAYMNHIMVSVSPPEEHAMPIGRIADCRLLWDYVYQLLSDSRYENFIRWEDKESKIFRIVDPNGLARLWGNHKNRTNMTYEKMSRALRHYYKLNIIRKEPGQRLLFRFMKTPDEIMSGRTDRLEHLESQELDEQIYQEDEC
# Chain of ELF4 (Q99607 whole entry): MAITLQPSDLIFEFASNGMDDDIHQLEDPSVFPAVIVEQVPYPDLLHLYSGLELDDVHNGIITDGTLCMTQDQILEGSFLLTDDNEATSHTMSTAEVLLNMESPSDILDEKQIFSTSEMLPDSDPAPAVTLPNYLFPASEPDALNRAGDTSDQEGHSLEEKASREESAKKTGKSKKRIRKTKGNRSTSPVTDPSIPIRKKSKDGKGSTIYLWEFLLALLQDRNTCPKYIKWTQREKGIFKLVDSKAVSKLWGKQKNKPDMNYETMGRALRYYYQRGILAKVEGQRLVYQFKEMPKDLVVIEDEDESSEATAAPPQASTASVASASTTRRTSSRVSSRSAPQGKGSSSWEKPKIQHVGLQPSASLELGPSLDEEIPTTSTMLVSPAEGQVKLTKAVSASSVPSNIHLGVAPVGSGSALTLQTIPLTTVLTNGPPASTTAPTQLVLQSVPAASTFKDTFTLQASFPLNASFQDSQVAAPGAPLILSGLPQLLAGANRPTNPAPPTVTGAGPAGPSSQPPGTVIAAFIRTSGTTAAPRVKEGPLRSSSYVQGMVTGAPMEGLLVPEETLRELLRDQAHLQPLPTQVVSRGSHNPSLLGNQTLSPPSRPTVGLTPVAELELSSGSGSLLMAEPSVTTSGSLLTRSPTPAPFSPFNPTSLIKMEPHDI
# Chain of ELF1 (P32519 whole entry): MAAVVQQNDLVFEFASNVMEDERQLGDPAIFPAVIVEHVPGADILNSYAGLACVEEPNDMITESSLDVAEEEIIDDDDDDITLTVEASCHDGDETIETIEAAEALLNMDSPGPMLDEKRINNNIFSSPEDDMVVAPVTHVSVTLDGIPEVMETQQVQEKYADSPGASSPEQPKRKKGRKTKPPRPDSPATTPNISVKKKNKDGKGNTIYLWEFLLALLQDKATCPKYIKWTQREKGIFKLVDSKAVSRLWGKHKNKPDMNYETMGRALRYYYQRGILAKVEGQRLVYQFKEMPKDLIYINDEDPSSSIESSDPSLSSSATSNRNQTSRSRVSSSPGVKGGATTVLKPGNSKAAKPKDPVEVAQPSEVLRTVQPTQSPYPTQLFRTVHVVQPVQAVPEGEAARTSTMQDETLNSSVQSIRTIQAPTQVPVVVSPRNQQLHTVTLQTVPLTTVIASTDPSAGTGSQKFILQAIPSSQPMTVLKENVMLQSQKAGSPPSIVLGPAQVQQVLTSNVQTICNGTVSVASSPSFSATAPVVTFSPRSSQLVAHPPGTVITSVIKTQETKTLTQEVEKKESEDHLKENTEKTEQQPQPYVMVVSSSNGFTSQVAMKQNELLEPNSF
sequence,measurement,setting,value
GCCCGA,binding signal,[1],"1.01 fold enrichment (6-mer frequency, TF over GST control)"
same,binding signal,[2],"1.02 fold enrichment (6-mer frequency, TF over GST control)"
same,binding signal,[3],"1.01 fold enrichment (6-mer frequency, TF over GST control)"
same,binding signal,[4],"1.14 fold enrichment (6-mer frequency, TF over GST control)"
same,binding signal,[5],"1.11 fold enrichment (6-mer frequency, TF over GST control)"
same,binding signal,[6],"1.02 fold enrichment (6-mer frequency, TF over GST control)"
same,binding signal,[7],"1.1 fold enrichment (6-mer frequency, TF over GST control)"
same,binding signal,[8],"1.21 fold enrichment (6-mer frequency, TF over GST control)"
same,binding signal,[9],"1.05 fold enrichment (6-mer frequency, TF over GST control)"
same,binding signal,[10],"1.01 fold enrichment (6-mer frequency, TF over GST control)"
same,binding signal,[11],"1.08 fold enrichment (6-mer frequency, TF over GST control)"
same,binding signal,[12],"1.04 fold enrichment (6-mer frequency, TF over GST control)"
same,binding signal,[13],"1.07 fold enrichment (6-mer frequency, TF over GST control)"
